Structures can show the parent of a compound that is named as a salt.
Assays:
Conditions in all cases: 10 µM; exposure time 6 h
[1] = test system: Danio rerio larvae (5 dpf); test: difference in excitability vs DMSO (percentage points); higher = more excitable than DMSO
Outline: (§1)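 In 96-well plates, 48 wild-type zebrafish larvae aged 5 dpf per compound received 100 µL egg water with library compound at 10 µM final for 6 h. Three hours into this, a 3-h programme of moving lines and 100 ms, 400Hz tones ran at 28.5 ℃ while plates were photographed every 6 s. Z-LaP Tracker scored the behaviours, and each is given as the compound mean minus the vehicle control mean in percentage points.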

[2] = test system: Danio rerio larvae (5 dpf); test: difference in startle response vs DMSO (percentage points); higher = stronger startle than DMSO
Outline: as §1

[3] = test system: Danio rerio larvae (5 dpf); test: difference in activity during first hour vs DMSO (percentage points); higher = more activity than DMSO
Outline: as §1

[4] = test system: Danio rerio larvae (5 dpf); test: difference in habituation to acoustic stimuli vs DMSO (percentage points); higher = more habituation than DMSO
Outline: as §1

[5] = test system: Danio rerio larvae (5 dpf); test: difference in combined optomotor response to red, green and blue moving lines vs DMSO (percentage points); higher = stronger optomotor response than DMSO
Outline: as §1

| Compound | difference in excitability [1] | difference in startle response [2] | difference in activity during first hour [3] | difference in habituation to acoustic stimuli [4] | difference [5] |
| --- | --- | --- | --- | --- | --- |
| CC(C)(C)NCC(O)c1ccc(O)c(CO)c1 (stereo not given) [Salbutamol] | 8.67 | 1.17 | 20.7 | -4.78 | 5.67 |
| C[C@@H](O[C@H]1OCCN(Cc2n[nH]c(=O)[nH]2)[C@H]1c1ccc(F)cc1)c1cc(C(F)(F)F)cc(C(F)(F)F)c1 [Aprepitant] | 9.22 | -5.06 | 6.23 | -3.45 | 4.82 |
| OC[C@H]1O[C@@H](n2cnc3c2N=CNC[C@H]3O)C[C@@H]1O [Pentostatin] | 4.36 | -6.74 | 2.27 | 0.584 | 3.35 |
| NCCCC(N)(C(=O)O)C(F)F (racemic) [DL-α-Difluoromethylornithine (hydrochloride hydrate)] | -2.42 | -3.99 | 10.2 | 2.49 | 2.05 |
| Cc1oncc1C(=O)Nc1ccc(C(F)(F)F)cc1 [Leflunomide] | 20.4 | -4.19 | 4.33 | -10.8 | 2.2 |
| NNC(=O)c1ccncc1 [Isoniazid] | 6.63 | 4.93 | 12.7 | -2.52 | 6.66 |
| CO[C@H]1C(=O)[C@]2(C)[C@@H](OC)C[C@H]3OC[C@@]3(OC(C)=O)[C@H]2[C@H](OC(=O)c2ccccc2)[C@]2(O)C[C@H](OC(=O)[C@H](O)[C@@H](NC(=O)OC(C)(C)C)c3ccccc3)C(C)=C1C2(C)C [Cabazitaxel] | 6.19 | 4.59 | 13.7 | 3.39 | 2.83 |
| Nc1nc(N)c2nc(-c3ccccc3)c(N)nc2n1 [Triamterene] | -0.938 | 5.79 | 11.3 | -2.13 | 6.72 |
| Brc1c(NC2=NCCN2)ccc2nccnc12 [Brimonidine (tartrate)] | -0.928 | -0.293 | -14.2 | 3.89 | 10.9 |
| Cc1nc(Nc2ncc(C(=O)Nc3c(C)cccc3Cl)s2)cc(N2CCN(CCO)CC2)n1 [Dasatinib] | 11.4 | -1.6 | -4.95 | 1.58 | -0.962 |
| NCCNCCNCCN [Trientine (hydrochloride)] | 15.9 | -0.163 | 13 | -1.81 | -9.36 |
| CCCc1nc2c(C)cc(-c3nc4ccccc4n3C)cc2n1Cc1ccc(-c2ccccc2C(=O)O)cc1 [Telmisartan] | 14.6 | -11.8 | 9.61 | -3.85 | -8.32 |
| CCN(CC)CCOC(=O)C1(C2CCCCC2)CCCCC1 [Dicyclomine (hydrochloride)] | 9.55 | -4.86 | -8.86 | -5.06 | -3.96 |
| O=C(O)CCCN1CCC(O[C@@H](c2ccc(Cl)cc2)c2ccccn2)CC1 [Bepotastine (besylate)] | 13.3 | 3.74 | 0.00178 | 0.195 | 1.29 |
| CC(CCc1ccc(O)cc1)NCCc1ccc(O)c(O)c1 (stereo not given) [Dobutamine (hydrochloride)] | 10.9 | 6.81 | -2.65 | 12 | 13.9 |
| CN(C)c1ccc(O)c2c1C[C@H]1C[C@H]3[C@H](N(C)C)C(O)=C(C(N)=O)C(=O)[C@@]3(O)C(O)=C1C2=O [Minocycline (hydrochloride hydrate)] | 3.95 | -2.06 | 13.3 | 8.03 | -2.24 |
| CC(=O)Nc1cccc(-n2c(=O)n(C3CC3)c(=O)c3c(Nc4ccc(I)cc4F)n(C)c(=O)c(C)c32)c1 [Trametinib] | 9.81 | 0.301 | 6.06 | 2.09 | 6.51 |
| CO[C@H]1/C=C/O[C@@]2(C)Oc3c(C)c(O)c4c(O)c(c(/C=N/N5CCN(C6CCCC6)CC5)c(O)c4c3C2=O)NC(=O)/C(C)=C\C=C\[C@H](C)[C@H](O)[C@@H](C)[C@@H](O)[C@@H](C)[C@H](OC(C)=O)[C@@H]1C [Rifapentine] | 24.8 | -0.153 | -3.15 | 6.16 | 6.78 |
| N=C(NCCCCCCNC(=N)NC(=N)Nc1ccc(Cl)cc1)NC(=N)Nc1ccc(Cl)cc1 [Chlorhexidine (hydrochloride)] | 11.8 | -11 | -19.9 | -10.2 | -17.6 |
| CNCCC(Oc1ccc(C(F)(F)F)cc1)c1ccccc1 (stereo not given) [Fluoxetine (hydrochloride)] | 2.79 | -8.12 | -19.3 | -5.89 | -6.12 |
| Cc1cnc(C(=O)NCCc2ccc(S(=O)(=O)NC(=O)NC3CCCCC3)cc2)cn1 [Glipizide] | 0.585 | 1.17 | -9.11 | 5.88 | 8.81 |
| CN(C)[C@@H]1C(O)=C(C(N)=O)C(=O)[C@@]2(O)C(O)=C3C(=O)c4c(O)cccc4[C@@](C)(O)[C@H]3[C@H](O)[C@@H]12 [Oxytetracycline] | -1.74 | -1.21 | 20.6 | 5.81 | -0.914 |
| C=C1/C(=C\C=C2/CCC[C@]3(C)[C@@H]([C@H](C)CCCC(C)(C)O)CC[C@@H]23)C[C@@H](O)C[C@@H]1O [Calcitriol] | 7.32 | -3.08 | -9.65 | 5.79 | -3.39 |
| C[C@@H](c1ncncc1F)[C@](O)(Cn1cncn1)c1ccc(F)cc1F [Voriconazole] | 4.54 | 3.6 | -18.9 | 3.51 | 5.07 |

| Compound | difference in excitability [1] | difference in startle response [2] | difference in activity during first hour [3] | difference in habituation to acoustic stimuli [4] | difference [5] |
| --- | --- | --- | --- | --- | --- |
| c1ccc2c(CC3=NCCN3)cccc2c1 [Naphazoline (hydrochloride)] | 10.4 | -5.95 | 0.867 | -2.18 | -3.73 |
| CN1[C@@H]2CC[C@H]1C[C@@H](OC(c1ccccc1)c1ccccc1)C2 [Benztropine (mesylate)] | -5.24 | -9.21 | 27.7 | -9.38 | -1.29 |
| c1cc(CN2CCCNCCNCCCNCC2)ccc1CN1CCCNCCNCCCNCC1 [Plerixafor (hydrochloride hydrate)] | 11.6 | -7.66 | -16 | -5.73 | -15.1 |
| CC(C)NCC(O)c1cc(O)cc(O)c1 (stereo not given) [Metaproterenol (hemisulfate)] | 3.08 | 0.666 | 26.4 | -8.48 | 1.44 |
| CC[C@@H]1C(=O)OC[C@@H]1Cc1cncn1C [(+)-Pilocarpine (hydrochloride)] | 9.24 | -3.79 | -22.2 | 5.07 | -5.32 |
| O=C1Cc2cc(CCN3CCN(c4nsc5ccccc45)CC3)c(Cl)cc2N1 [Ziprasidone (hydrochloride hydrate)] | 26.8 | 5.81 | 11.2 | -6.75 | 5.5 |
| Cc1ccc(C)c(OCCCC(C)(C)C(=O)O)c1 [Gemfibrozil] | 14.3 | -10.7 | -1.6 | -4.26 | 4.28 |
| C[N+]1(C)CCC(OC(=O)C(O)(c2ccccc2)C2CCCC2)C1 (stereo not given) [Glycopyrrolate] | -0.597 | -8.53 | 7.84 | -7.11 | -2.89 |
| COc1c(C)c2c(c(O)c1C/C=C(\C)CCC(=O)OCCN1CCOCC1)C(=O)OC2 [Mycophenolate Mofetil] | 7.89 | -4.66 | -3.09 | -2.74 | 1.02 |
| CCCSc1ccc2[nH]c(NC(=O)OC)nc2c1 [Albendazole] | 17.3 | 4.02 | 4.4 | 0.0113 | 3 |
| CCOC(=O)[C@H](CCc1ccccc1)N[C@@H](C)C(=O)N1Cc2cc(OC)c(OC)cc2C[C@H]1C(=O)O [Moexipril (hydrochloride)] | 11.9 | -4.62 | 7.71 | 2.63 | -1.21 |
| Cc1c(-c2ccc(O)cc2)n(Cc2ccc(OCCN3CCCCCC3)cc2)c2ccc(O)cc12 [Bazedoxifene (acetate)] | 9.87 | 1.08 | -9.97 | -5.25 | -3.93 |
| CN1CCC[C@H]1c1cccnc1 (racemic) [(±)-Nicotine] | 9.04 | -8.45 | 50 | -10.6 | -14.9 |
| CCCS(=O)(=O)Nc1ccc(F)c(C(=O)c2c[nH]c3ncc(-c4ccc(Cl)cc4)cc23)c1F | -2.43 | -1.48 | -5.03 | 2.88 | -0.602 |
| CCOc1ccc(Cc2cc([C@]34OC[C@](CO)(O3)[C@@H](O)[C@H](O)[C@H]4O)ccc2Cl)cc1 [Ertugliflozin] | 0.00277 | -5.35 | 3.38 | 4.89 | 1.51 |
| CSc1ccc2c(c1)N(CCC1CCCCN1C)c1ccccc1S2 (stereo not given) [Thioridazine (hydrochloride)] | 19.8 | -0.778 | 12.9 | -8.21 | -5 |
| CNCCC=C1c2ccccc2CCc2ccccc21 [Nortriptyline (hydrochloride)] | 3.17 | 4.3 | -17.9 | -3.34 | -2.39 |
| CC(C)(C)NCC(O)COc1cccc2c1CCC(=O)N2 (stereo not given) [Carteolol (hydrochloride)] | 4.97 | -3.33 | 6.77 | 1.1 | 4.95 |
| CC(CCc1ccccc1)NCC(O)c1ccc(O)c(C(N)=O)c1 (stereo not given) [Labetalol (hydrochloride)] | 3.49 | 0.137 | 5.09 | 3.73 | -2.36 |
| Clc1ccc(CO/N=C(\Cn2ccnc2)c2ccc(Cl)cc2Cl)c(Cl)c1 [Oxiconazole (nitrate)] | 5.37 | -6.72 | -22.9 | -11 | -17.3 |
| COc1cc(Nc2ncc(F)c(Nc3ccc4c(n3)N(COP(=O)(O)O)C(=O)C(C)(C)O4)n2)cc(OC)c1OC [R788 (sodium salt)] | 4.23 | 4.11 | 7.65 | -1.65 | 2.43 |
| CC[C@H](C)[C@H](N)C1=N[C@H](C(=O)N[C@@H](CC(C)C)C(=O)N[C@H](CCC(=O)[O-])C(=O)N[C@H](C(=O)N[C@H]2CCCCNC(=O)[C@H](CC(N)=O)NC(=O)[C@@H](CC(=O)[O-])NC(=O)[C@H](Cc3cnc[nH]3)NC(=O)[C@@H](Cc3ccccc3)NC(=O)[C@H]([C@@H](C)CC)NC(=O)[C@@H](CCCN)NC2=O)[C@@H](C)CC)CS1.[Zn+2] [Bacitracin (zinc)] | 20.6 | -4.52 | 30.1 | -11 | -7.98 |
| O=C(O)Cc1ccccc1Nc1c(Cl)cccc1Cl [Diclofenac (sodium salt)] | 17.2 | -1.39 | 2.16 | -5.15 | 2.67 |
| O=C(O)c1cc(/N=N/c2ccc(S(=O)(=O)Nc3ccccn3)cc2)ccc1O [Sulfasalazine] | 11.1 | 2.87 | 12.9 | -2.35 | 4.25 |

Source: the supplement of paper PMC10515830
